FBW7 act = FBW7 E3 ligase activators, primary screen, biochemical, AlphaScreen, human; hit rate 0.13% among 650,000; AID 1259310, 2017; normalized activity (activation), % at 26.1 µM; F-box/WD repeat-containing protein 7 (Homo sapiens), Q969H0; AlphaScreen FBW7–phospho-cyclin E peptide binding, activator screen; in the data active = normalized activity above about 1.9%;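 also: purified mutant Fbw7 with reduced substrate affinity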
GPR151 ag = activators of human GPR151, primary screen, cell-based, PathHunter beta-arrestin, luminescence. activation, % at 11.2 µM. PathHunter beta-arrestin GPR151 cells. hit rate 1% among 650,000. G-protein coupled receptor 151 (Homo sapiens), Q8TDV0; in the data active = activation above about 4.9%;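 also: 0% = median of compound wells and 100% = cells with positive control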
MITF primary = MITF inhibitors, primary screen, biochemical, AlphaScreen, human | Microphthalmia-associated transcription factor (Homo sapiens), O75030 | AlphaScreen MITF homodimerization, bead proximity signal | inhibition, % at 2.6 µM | hit rate 0.91% among 650,000; in the data active = inhibition above about 50%;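 also: 0% = vehicle wells with protein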
Target sequence (O75030 whole entry, looked up): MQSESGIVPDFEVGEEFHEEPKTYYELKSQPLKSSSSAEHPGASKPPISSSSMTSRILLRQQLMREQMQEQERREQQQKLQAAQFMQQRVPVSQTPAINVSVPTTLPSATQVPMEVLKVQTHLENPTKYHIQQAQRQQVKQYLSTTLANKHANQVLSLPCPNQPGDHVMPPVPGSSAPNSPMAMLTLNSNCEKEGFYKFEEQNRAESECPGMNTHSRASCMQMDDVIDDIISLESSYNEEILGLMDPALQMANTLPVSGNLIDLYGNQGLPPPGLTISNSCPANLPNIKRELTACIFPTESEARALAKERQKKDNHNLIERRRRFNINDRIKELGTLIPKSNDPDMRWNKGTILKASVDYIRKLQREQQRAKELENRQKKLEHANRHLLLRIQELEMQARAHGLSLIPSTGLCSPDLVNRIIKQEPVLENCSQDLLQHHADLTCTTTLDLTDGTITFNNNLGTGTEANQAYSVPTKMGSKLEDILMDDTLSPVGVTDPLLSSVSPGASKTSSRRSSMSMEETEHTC
TEAD-YAP block = TEAD-YAP interaction inhibition, primary screen, TEAD-YAP interaction inhibitor project, luminescence, HEK-TIYL cells. TEAD-Gal4/YAP UAS-luciferase luminescence. inhibition, % at 9.12 µM. hit rate 1.4% among 640,000. AID 1259422, 2018; in the data active = inhibition above about 32%;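 also: 0% = median of test compound wells and 100% = reference inhibitor wells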
An asterisk follows results filed as active; . = not tested or not shown. Rows were chosen to be rich in hits. Some 3.4% of all compounds tested hit in one or more screens of this group.

SMILES | FBW7 act | GPR151 ag | MITF primary | TEAD-YAP block
Cc1ccn2cc(-c3ccc(Cl)cc3)nc2c1 | 0.9 | -9.0 | 18.2 | 78.4*
Cc1ccccc1Nc1cc(N2CCOCC2)c2noc3c2c1C(=O)c1ccccc1-3 | -0.4 | -1.2 | 54.8* | 5.3
CN(C)C(CNC(=O)c1ccc2c(c1)OCO2)c1cccs1 (stereo not given) | 0.4 | -0.9 | 5.2 | -29.7
CC(=O)Nc1nc2ccc(S(=O)(=O)N3CCCCC3)cc2s1 | 0.1 | -2.4 | -19.4 | -6.5
COc1cc(O)cc(OC)c1OC | -0.1 | 3.1 | -11.0 | 63.3*
O=C(Nc1ccc(Cl)c(-c2nc3ccccc3o2)c1)c1cccnc1 | 0.1 | 0.7 | 14.8 | -3.4
CS(=O)(=O)Nc1ccc(C(=O)Nc2ccccc2C(=O)NCCc2ccccc2)cc1 | -0.1 | -0.5 | 0.5 | -23.7
c1ccc(CC2CCN(c3ncnc4sccc34)CC2)cc1 | -0.1 | 3.3 | 1.3 | 33.6*
Nc1c(C(=O)N2CCCC2)nnn1-c1ccccc1 | -0.1 | -0.8 | -0.5 | -49.4
Cc1n[nH]c(=O)nc1N/N=C/c1ccc(N(C)C)cc1 | -0.2 | -6.9 | 10.1 | 55.2*
COc1ccccc1N1CCN(c2ncc(C(=O)NCc3cccnc3)c3ccccc23)CC1 | -0.1 | 0.5 | -11.0 | 37.4*
Cc1nc2c(SCc3cccnc3)nnc(-c3ccccc3)c2s1 | -0.1 | 2.3 | 3.7 | -15.2
C/C(=N\NC(=O)c1nnn(-c2nonc2N)c1-c1ccccc1)c1ccc(O)cc1O | -0.4 | 1.9 | -2.3 | 43.3*
CCOc1cccc2c1NC(c1ccc(C(=O)O)cc1)C1CC=CC21 (stereo not given) | -1.9 | -0.2 | 58.8* | -8.4
COc1ccc(CNc2nccn3c(-c4cnc(OC)nc4OC)cnc23)cc1 | 0.5 | 0.2 | 17.9 | -11.0
CN(Cc1c(F)cccc1Cl)C(=O)CSc1nnc(N)s1 | -0.1 | 0.5 | -11.8 | 5.9
O=C(Nc1ccc(-c2ccc([N+](=O)[O-])cc2)cc1)c1ccccc1O | -0.1 | -0.7 | -1.6 | 45.3*
COc1ccc(Nc2nc3nonc3nc2Nc2ccc(OC)cc2)cc1 | -0.1 | 0.4 | -6.9 | 10.3
Cc1cc(C)c2nc(N3CCC(C(=O)N4CCC5(CC4)OCCO5)CC3)sc2c1 | 0.0 | 1.5 | -6.2 | -1.5
CC(C)c1ccc(N(CC(=O)NC(C)(C)C)C(=O)CCC(=O)Nc2ccccn2)cc1 | 0.3 | -1.3 | 10.6 | -4.1
CCN(CC)c1cc(-c2ccc(F)cc2)nc(-c2ccccn2)n1 | -0.1 | 1.4 | 58.3* | 52.9*
Cc1cc(C)c2cc3c(N)c(C(=O)Nc4nccs4)sc3nc2c1 | 5.4* | -0.9 | 4.7 | -16.0
Cc1ccnc(NC(=O)c2ccc(N3CCCCS3(=O)=O)cc2)c1 | -0.3 | -8.5 | 0.8 | 88.1*
COc1ccc(C2CC(=O)C3=C(C2)NC(C)=C(C(=O)OC(C)C)C3c2cccc(C)c2)cc1OC (stereo not given) | 0.2 | -1.2 | 3.7 | 52.2*
C[n+]1ccccc1/C=C1\Sc2ccccc2N1CCCS(=O)(=O)O | 2.5* | -2.0 | 23.5 | -1.9
SMILES | FBW7 act | GPR151 ag | MITF primary | TEAD-YAP block
c1ccc(CC2CCN(c3nc4ccccc4nc3N3CCC(Cc4ccccc4)CC3)CC2)cc1 | 0.1 | -0.7 | 11.0 | 0.2
O=C(Nc1ccc2sc(NC(=O)c3ccc([N+](=O)[O-])o3)nc2n1)c1ccc([N+](=O)[O-])o1 | -0.2 | 3.0 | 6.5 | 24.0
COc1ccc(-n2cc(-c3cc4ccccc4oc3=O)[nH]c2=S)cc1 | -0.1 | -0.2 | 4.8 | 17.4
CSc1nc2ccc(NC(=O)CN3C(=O)c4ccccc4C3=O)cc2s1 | 0.1 | 0.1 | -12.1 | -8.9
O=c1[nH]c(N2CCOCC2)nc2c1CCN(Cc1ccccc1)C2 | 2.7* | -0.5 | 6.6 | 5.8
O=C(O)CC1(CC(=O)Nc2cc(F)ccc2F)CCCCC1 | 0.5 | 0.6 | 5.0 | 2.0
Cc1cc(C)c2nc3s/c(=C/c4cc(Br)c(O)c(Br)c4)c(=O)n3c2c1 | -0.1 | -0.7 | -4.5 | 0.1
COc1cc(Nc2nc(NC3CC3)c3ncn(-c4ccsc4)c3n2)cc(OC)c1OC | -0.3 | 2.4 | 2.2 | 34.1*
Cc1cc(NC(=O)Nc2ccccc2)ccc1N1CCCCC1=O | -0.4 | -10.4 | -7.2 | 37.3*
C=C1/C(=C\C=C2/CCCC3(C)[C@@H]([C@H](C)CCCC(C)(C)O)CC[C@@H]23)C[C@@H](O)C[C@@H]1O (stereo not given in full) | -0.1 | 0.3 | -2.0 | 37.2*
COc1cc(-c2cnc3ccc(N[C@H](CO)C(C)C)nn23)ccc1O | -0.5 | -0.4 | -12.5 | 93.2*
COC(=O)CCCNc1ncnc2scc(-c3ccccc3)c12 | -0.1 | -0.9 | -2.4 | 34.6*
Cc1ccc(-c2nc(CSCC(=O)NCCN3CCCC3)c(C)o2)cc1 | -0.2 | -0.9 | 15.2 | 9.6
CCOc1ccccc1CN1CCC(C(=O)NCc2ccc(C)cc2)CC1 | -0.1 | -0.2 | 21.1 | 5.2
CC(C)(C)c1ccc(-c2csc(NC(=O)c3cc([N+](=O)[O-])ccc3Cl)n2)cc1 | 0.1 | 0.4 | 2.6 | 42.7*
CCC(=O)NC(c1ccc(OC)cc1)c1c(O)ccc2ccccc12 (stereo not given) | -0.2 | -0.2 | -11.7 | 51.8*
CC(C)CC(=O)Nc1ccc(Cl)c([N+](=O)[O-])c1 | 0.1 | 1.5 | 5.6 | 4.0
CCOCCCNC(=O)/C(C#N)=C/c1c(Oc2ccccc2C)nc2c(C)cccn2c1=O | 0.0 | -0.1 | 3.8 | 32.4*
CN(C)c1ccc(/C=C2\N=C(c3ccccc3F)N(c3ccc(Br)cc3)C2=O)cc1 | -0.1 | -0.6 | -0.5 | -5.0
COc1cccc2c1OC1(CCN(C(=O)Cc3ccc(F)cc3)CC1)OC2 | 0.0 | 1.9 | 4.4 | -0.2
CC(=O)c1ccc(NC(=O)C2CCN(c3cnccn3)CC2)cc1 | 1.3 | 0.4 | 8.0 | 12.7
CC(C(=O)Nc1ccncc1)c1ccc([N+](=O)[O-])cc1 (stereo not given) | 1.0 | 3.9 | -0.4 | 33.4*
CNc1cc(F)cc(-c2ccnc(Nc3ccc(-n4nc(C)nc4C)cc3)n2)c1 | 0.3 | -2.2 | 31.2 | 58.7*
COc1cccc(N2CCN(C(=O)c3[nH]c(C)c(C(C)=O)c3C)CC2)c1 | -0.3 | 1.9 | 1.6 | 40.1*
Cc1ccsc1C(=O)NNC(=O)c1cc(C)n(-c2ccc(F)cc2)c1C | -0.1 | -2.5 | -14.2 | 64.7*
Nc1nc(Nc2ccc3ncccc3c2)nc2c1ncn2-c1ccsc1 | 38.3* | -0.1 | -13.7 | 5.7
O=C1CCCN1CCn1cnc2c(NCc3nc4ccccc4[nH]3)nc(Nc3ccc(-n4ccnc4)cc3)nc21 | -0.1 | 0.7 | 3.6 | 39.4*
O=C(O)CCC/C=C\C[C@@H]1CO[C@H](C(F)(F)F)O[C@@H]1c1ccccc1O | 2.2* | 1.8 | 5.0 | .
CCOC(=O)c1c(NC(=O)c2ccc(S(=O)(=O)N3CCCC(C)C3)cc2)sc2c1CCN(C(=O)OCC)C2 (stereo not given) | 0.0 | -0.4 | 4.4 | 12.3

Source: PubChem BioAssay (The Scripps Research Institute Molecular Screening Center)
